Compounds without any hit were thinned out: in the full panel of roughly 79,000, 15% have a hit. Values without a mark were called inactive. The source made the active and inactive calls. Rule as the data show it: active = growth inhibition above about 70%; inactive = the rest.

A short description of assay [1]: NCI Yeast Anticancer Drug Screen. Data for the rad50 strain (AID 155).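 Also: 0% = growth of vehicle-only cultures of the same strain.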 Particulars: S. cerevisiae rad50 strain growth inhibition; at 50.0 µM; stronger effect = higher value. The essentials: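 Genetically altered yeast (DNA repair pathway); compound treatment; growth inhibition vs vehicle ctrl.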
Assay [2] in a line: NCI Yeast Anticancer Drug Screen. Data for the mec2-1 strain (AID 157). Particulars: S. cerevisiae mec2-1 strain, at 50.0 µM, stronger effect = higher value. The method in brief:
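Cells of the genetically defined mec2-1 yeast strain are incubated with test compound. Inhibition of growth is calculated against vehicle-treated controls.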

A short description of assay [3]: NCI Yeast Anticancer Drug Screen. Data for the sgs1 mgt1 strain (AID 161).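 Also: 0% = growth of cultures given vehicle only.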 Particulars: S. cerevisiae sgs1 mgt1 strain, at 50.0 µM, stronger effect = higher value. The essentials: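 Read-out: growth inhibition vs vehicle controls. Cells: mutant yeast strain deficient in DNA damage repair.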
Assay [4] in a line: NCI Yeast Anticancer Drug Screen. Data for the cln2 rad14 strain (AID 165).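 Also: 0% = growth equal to vehicle treated cultures.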 Particulars: S. cerevisiae cln2 rad14 strain, at 50.0 µM, stronger effect = higher value. The method in brief: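 The screen exposed genetically defined yeast (cln2 rad14) to test compounds and scored growth inhibition relative to vehicle-treated controls.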
Assay [5] can be described thus: NCI Yeast Anticancer Drug Screen. Data for the bub3 strain (AID 167). Particulars: S. cerevisiae bub3 mutant strain, at 50.0 µM, stronger effect = higher value. The method in brief: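 Yeast carrying a defined mutation is treated with each compound, and growth is compared with that of vehicle-exposed cells to give inhibition.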
Assay [6] can be described thus: NCI Yeast Anticancer Drug Screen. Data for the mlh1 rad18 strain (AID 175). To be noted: S. cerevisiae mlh1 rad18 strain growth inhibition; at 50.0 µM; stronger effect = higher value. The essentials:
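Compound-treated yeast growth, normalised to vehicle controls. Strain bears defined DNA repair mutations.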

On to `CCOc1ccc(NC(=S)NC=C(C#N)C#N)cc1`, for which the growth inhibition is -17.8% in assay [1]; -12.6% in assay [2]; -9.55% in assay [3]; -4.9% in assay [4]; 7.75% in assay [5]; -5.75% in assay [6].
Regarding `CS(=O)(=O)N1CC(CCl)c2ccc(NO)cc21` (stereo not given), the growth inhibition in assay [1] is 43.5%; in assay [2] it was 27.9%; in assay [3] it was 24.9%; in assay [4], 17.3%; in assay [5], 0.45%; in assay [6], -32.4%.
In the case of `COc1ccc(CCn2nnc3ccccc3c2=O)cc1OC`, the growth inhibition in assay [1] was -4.1%; in assay [2], -33.1%; in assay [3] it was -10.1%; in assay [4] it was 16.6%; in assay [5], -28.4%; in assay [6], -11.5%.
For `CCc1ccc2c(OC(C)=O)c3ccccc3c(OC(C)=O)c2c1`, the growth inhibition in assay [1] was 36.4%; in assay [2], 41.3%; in assay [3], 33.4%; in assay [4], 18.2%; in assay [5] it was 46%; in assay [6], 74.6% (active).
In the case of `CC(C)(C)C(=O)C1C(=O)c2ccccc2C1=O`, the growth inhibition is 50.6% in assay [1]; 21.8% in assay [2]; 54% in assay [3]; -35.5% in assay [4]; 5.95% in assay [5]; 31.9% in assay [6].
Consider `CC(C)NC(=O)Nc1ccccc1Cl`, for which the growth inhibition is -4.45% in assay [1]; -8.9% in assay [2]; 6.9% in assay [3]; -28.8% in assay [4]; -11.8% in assay [5]; -0.7% in assay [6].
As to `CC(C)NC1(C(N)=O)CCN(Cc2ccccc2)CC1`, the growth inhibition is 7.85% in assay [1]; -17.2% in assay [2]; 8.1% in assay [3]; -3.15% in assay [4]; -51.9% in assay [5]; 18.1% in assay [6].
Take `N#C/C=C\c1ccc(F)cc1`: the growth inhibition was 27.1% in assay [1]; 9.7% in assay [2]; 17.1% in assay [3]; 3.35% in assay [4]; 10.8% in assay [5]; 12.2% in assay [6].
`O=C(NNC(=O)c1ccc2ccccc2c1)c1ccc(Cl)c(Cl)c1`: the growth inhibition in assay [1] is -13.3%; in assay [2], -23.3%; in assay [3] it was -2.65%; in assay [4] it was 17.1%; in assay [5], -5.25%; in assay [6], -14.1%.
Consider `O=CNC(NC=O)NC=O`, for which the growth inhibition in assay [1] is -3.4%; in assay [2], -2.2%; in assay [3], -2.15%; in assay [4], 15.2%; in assay [5], -4.3%; in assay [6] it was 0.95%.
In the case of `CC(O)CN(CC(C)O)c1ccc2c(c1)Cc1ccccc1-2` (stereo not given), the growth inhibition in assay [1] is -13.2%; in assay [2] it was -13.3%; in assay [3], 13.8%; in assay [4], -20.8%; in assay [5] it was 36%; in assay [6], -4.6%.
In the case of `COc1ccc2c(=O)c(Cc3c[nH]c4ccccc34)coc2c1`, the growth inhibition in assay [1] was 27.6%; in assay [2], 12%; in assay [3], 29%; in assay [4] it was -35.6%; in assay [5] it was 9.85%; in assay [6], 19.2%.
Take `CC1=Nc2c([nH]c(=S)[nH]c2=O)NC(c2c(Cl)cccc2Cl)C1` (stereo not given): the growth inhibition in assay [1] is 3.9%; in assay [2], 11.6%; in assay [3], 14.2%; in assay [4] it was -4.5%; in assay [5], -4.5%; in assay [6], 34.6%.
For the compound `CC1(C)Cc2ccccc2C1=O`, the growth inhibition is 16.1% in assay [1]; -4.85% in assay [2]; 4% in assay [3]; -53.6% in assay [4]; -1.65% in assay [5]; -2% in assay [6].
Regarding `CCC12CC(=O)CCC1CCc1ccc(OC)c(OC)c12` (stereo not given), the growth inhibition was -14.6% in assay [1]; 15.9% in assay [2]; -2.4% in assay [3]; -7.2% in assay [4]; 18.4% in assay [5]; 22.2% in assay [6].
On to `CSC1NC(c2ccc(Cl)cc2)=C(C#N)C(=O)N1C1OCC(OC(C)=O)C(OC(C)=O)C1OC(C)=O` (stereo not given), for which the growth inhibition in assay [1] was -10%; in assay [2] it was -23.6%; in assay [3], -24.2%; in assay [4], -3.85%; in assay [5], -8.6%; in assay [6] it was -8.8%.
On to `c1cc(CSC2=NCCN2)ccc1CSC1=NCCN1`, for which the growth inhibition in assay [1] was -8%; in assay [2] it was 9.25%; in assay [3], -9.2%; in assay [4], -24.3%; in assay [5], 8.9%; in assay [6] it was -3.85%.
In the case of `N#CCCN(CCC#N)S(=O)(=O)c1ccccc1`, the growth inhibition in assay [1] was -3%; in assay [2] it was 5.65%; in assay [3], -4.9%; in assay [4] it was -4.2%; in assay [5], 14.1%; in assay [6], -15.6%.
In the case of `O=P(c1ccccc1)(c1ccccc1)c1ccccc1OCCOCCOc1ccccc1P(=O)(c1ccccc1)c1ccccc1`, the growth inhibition in assay [1] was -7.2%; in assay [2], -3.75%; in assay [3] it was 5.9%; in assay [4], -16.8%; in assay [5] it was 0.35%; in assay [6], 13.9%.
In the case of `O=[N+]([O-])c1ccc(-c2ccc(-c3ccccc3)cc2)cc1`, the growth inhibition was -1.8% in assay [1]; -12.7% in assay [2]; 5.35% in assay [3]; -15.4% in assay [4]; -10.7% in assay [5]; -3.6% in assay [6].

For the origin of these results see PubChem BioAssay (NCI).
